# About 1,700 (0.5%) of roughly 340,000 compounds were called active. Roughly 2% stayed inconclusive and do not appear here. Cut-off read from the data, not from the text of the source: active = activity change below about -65%; inconclusive = mostly about -30% to -63%; inactive = weaker than that. Only a selection was taken, and actives are over-represented in it overall.
# System: CtBP / adenovirus E1A interaction (AlphaScreen)
# Test: qHTS Assay for Inhibitors of the CtBP/E1A Interaction
# Conditions: AlphaScreen GST-E1A/His-CtBP binding, 1536-well; active compounds read low
# Excerpt: Carboxyl-terminal binding protein (CtBP) is a co-repressor for many transcription factors. […] Our studies have shown that CtBP is overexpressed in multiple human cancers, including lung, breast, and head and neck cancers. In particular, it is over-expressed in 50% of primary lung cancer and 90% of metastatic lesions. CtBP suppresses epithelial-specific genes as well as genes critical for apoptosis, providing the underlying molecular mechanism for its role in tumorigenesis. […] Based on the above data, we hypothesize that 1) CtBP suppresses the pro-apoptotic and epithelial genes, therefore overexpressed CtBP in human cancer cells increases EMT and cancer survival; 2) decreasing CtBP's function represents a targeted therapy for lung cancer and potentially multiple cancer types. As a co-repressor, CtBP binds to E1A and other transcription factors through a conserved peptide motif to carry out its action. Inhibiting this interaction using small molecules can potentially serve as effective cancer therapeutics.
# To this end, we have developed a homogenous AlphaScreen assay targeting the CtBP/E1A interaction. We performed a large scale HTS of the Molecular Libraries Small Molecule Repository (MLSMR) to identify inhibitors of the CtBP/E1A interaction as potential anti-cancer therapeutics. Compounds identified can also be used as chemical probes to better understand the biological functions of CtBP.
# NIH Chemical Genomics Center [NCGC]
# NIH Molecular Libraries Probe Centers Network [MLPCN]
# Assay Submitter (PI): Rui Zhao, University of Colorado Denver
# The first step of the 5uL AlphaScreen assay is to dispense assay buffer (50 mM Tris, pH 8.0, 300 mM NaCl, 0.05% BSA, 0.02% Tween 20, 1 mM TCEP) into a Greiner 1536 white solid bottom microtiter plate (789175-F). Five microliters is added to Column 1, 4 uL is added to Column 2 and 3 uL is added to Columns 3 through 48. A 5X protein solution (125 nM GST-E1A protein + 125 nM His-tagged CtBP protein) is mixed and 1 uL is dispensed to Columns 3-48. Using a 1536 pintool, 23 nL of compound is transferred to the assay plate and the plate is incubated with a lid at 37 deg C in the dark for two hours. A solution of 5X AlphaScreen beads is mixed (50 ug/mL Glutathione linked donor beads + Nickel chelated acceptor beads) and 1 uL is dispensed to Columns 2-48. The assay plate is incubated for one hour, with a lid, at 37 deg C in the dark. The plate is read using a Perkin Elmer Envision using an AlphaScreen protocol.
# % is set by controls: 0 for no effect and ±100 for the full control effect.
row,SMILES,activity change
1,CN1OC[C@@H]2CN(S(=O)(=O)c3cccc(C(F)(F)F)c3)[C@H](c3ccc(-c4cc5ccccc5o4)cc3)C[C@@H]21,-21.8% (inactive)
2,COC(=O)C1=CN(c2c(C)cc(C)cc2C)C(N)=C(C#N)C1c1cccc(F)c1 (configuration not stated),3.08% (inactive)
3,S=c1[nH]nc(-c2cccs2)n1/N=C/c1cccs1,0% (inactive)
4,CCCCCCCN=C(C)c1ccccc1O,2.02% (inactive)
5,O=C(CN1C(=O)C2C3C=CC(C3)C2C1=O)Nc1nc(-c2ccccn2)cs1 (configuration not stated),-80.4% (active)
6,COc1cc(OC)c(/C=N/NC(=O)c2ccc([N+](=O)[O-])cc2)cc1Br,-0.151% (inactive)
7,C=CCNC(=O)COc1coc(CN2CCN(Cc3ccccc3)CC2)cc1=O,2.1% (inactive)
8,COc1cccc(NC(=S)NCc2ccccn2)c1,-9.96% (inactive)
9,CCCC/C=C/c1cccc2nncn12,2.58% (inactive)
10,COc1cccc(/C=N/NC(=O)c2[nH]nc3c2CCc2ccccc2-3)c1O,-67.1% (active)
11,O=C1[C@H]2[C@@H](c3ccc(C(F)(F)F)cc3)N[C@]3(CCCN(Cc4ccc(Cl)cc4)C3=O)[C@H]2C(=O)N1Cc1ccccc1,5.38% (inactive)
12,Cc1ccc(S(=O)(=O)N2CCCCC2)cc1NC(=O)CCNC(=O)c1ccccc1Cl,2% (inactive)
13,O=C(CSc1nnc(-c2ccncc2)o1)Nc1cccc(Cl)c1,6.8% (inactive)
14,O=c1ccc2c(-c3ccccc3S(=O)(=O)O)c3ccc(O)c(O)c3oc-2c1O,-78.5% (active)
15,CCOC(=O)N/N=C/c1cccnc1,25.9% (inactive)
16,Cc1ccc(S(=O)(=O)N2CCC(N3CCCCCC3)CC2)cc1,-10.9% (inactive)
17,O=C(Nc1ccc(Cl)c(C(F)(F)F)c1)C1Cc2c(-c3ccccc3Oc3ccccc3)ccnc2O1 (configuration not stated),-3.42% (inactive)
18,CC(C)Oc1ccc(CN2CCC2(C)C(=O)NCc2ccc(C(F)(F)F)cc2)cc1 (configuration not stated),0.872% (inactive)
19,COc1ccc(C(=O)NCC(=O)N/N=C/c2cccnc2)cc1,11.7% (inactive)

row,SMILES,activity change
1,O=C1c2ccccc2C(=O)c2c1cccc2N1CCN(CCO)CC1,-25.7% (inactive)
2,COc1ccc2cc1Oc1ccc(cc1)C[C@H]1c3cc(c(OC)cc3CCN1C)Oc1c(O)c(OC)cc3c1[C@H](C2)N(C)CC3,-4.43% (inactive)
3,CCOc1ccc(-n2c(O)c(/C=N/Nc3nnc(C)c(=O)[nH]3)c3ccccc3c2=O)cc1,-92.9% (active)
4,CC(C)Nc1ncnc2c1ncn2[C@H]1CN(Cc2ccncc2)C[C@@H](CO)O1,4.17% (inactive)
5,Cc1cccn2c(=O)c3cc(C(=O)NCCN4CCOCC4)c(=N)n(Cc4cccnc4)c3nc12,-25.6% (inactive)
6,CN(C(=O)CN1CCN(c2cc(-c3ccc(OCc4ccccc4)cc3)ncn2)CC1)c1ccccc1,0.325% (inactive)
7,Cc1[nH]c2ccccc2c1C(=O)c1cc([C@H](NC(=O)OC(C)(C)C)C(C)C)sc1N,-23.1% (inactive)
8,COc1ccc(C(=O)N2CCCCC2c2cc(C(=O)Nc3ccc(F)c(Cl)c3)no2)cc1 (configuration not stated),-5.81% (inactive)
9,CC(=O)Nc1cccc(-c2ccnc3c2CC(C)(C(=O)NCc2ccccc2)O3)c1 (configuration not stated),0.959% (inactive)
10,CC(=O)Nc1cccc(-c2cc(NC=O)c3ncc(-c4ccc(F)c(Cl)c4)n3c2)c1,6.58% (inactive)
11,Cc1cc(C)nc(N/N=C/c2c(CO)cnc(C)c2O)n1,-85.2% (active)
12,CN[C@H]1C[C@H]2c3cc(Oc4ccccc4C)ccc3CCN2C(=O)[C@H]1[C@H](C)O,-12.1% (inactive)
13,O=C(OCC(=O)N1CCCCCC1)c1ccc(Cl)nc1,-1.48% (inactive)
14,COc1ccc(/C=N/N(C)C2=NS(=O)(=O)c3ccccc32)cc1OC,-89.3% (active)
15,Cn1cc(Cl)c(C(=O)NNC(=S)Nc2cccc(Cl)c2)n1,-27.4% (inactive)
16,CC(O)(c1cccc(F)c1)c1nc(-c2ccc3c(c2)OCO3)cs1 (configuration not stated),0.33% (inactive)
17,Cc1ccc(-c2cnc(C(O)c3cccc(C)c3C)[nH]2)cc1 (configuration not stated),-4.55% (inactive)
18,Cc1ccc(C(=O)O)cc1NC(=O)c1ccc(Cn2nc(C)c(Cl)c2C)o1,0% (inactive)
19,O=S(=O)(Nc1ccc2nc(-c3ccco3)[nH]c2c1)c1ccccc1,-18.3% (inactive)

row,SMILES,activity change
1,CCN(CC)C(=O)C1=C(C)N(Cc2ccccc2)C(=O)C(CC(=O)NC(c2ccccc2)c2ccccc2)C1 (configuration not stated),-5.91% (inactive)
2,COc1ccc(NC(=O)CCCNC(=O)Cn2cnc3sc4c(c3c2=O)CCCC4)cc1OC,20.4% (inactive)
3,C#CCN(C[C@@H]1[C@@H](OC(=O)NC2CC2)[C@@H](OC(=O)NC2CC2)Cn2c(=O)ccc(=O)n21)S(=O)(=O)c1ccc(C)cc1,3.71% (inactive)
4,O=C(NCc1ccc(F)cc1)c1cc(C2CCCCN2C(=O)c2cccs2)on1 (configuration not stated),4.5% (inactive)
5,CN(C)S(=O)(=O)c1ccc(Cl)c(NC(=O)COC(=O)CC(NC(N)=O)c2ccc(Cl)cc2)c1 (configuration not stated),-6.53% (inactive)
6,Cc1ccc(NC(=O)/C(=C/c2ccc([N+](=O)[O-])cc2)NC(=O)c2ccccc2)cc1,4.11% (inactive)
7,CCCCC(=O)NC(c1ccc(OC)c(OC)c1)c1ccc2cccnc2c1O (configuration not stated),-94.2% (active)
8,COc1cc(/C=N/NC(=O)CNC(=O)c2ccncc2)ccc1OC(C)=O,-2.8% (inactive)
9,CC(C)(C)OC(=O)NCCCCCNC(=O)c1[nH]cnc1C(=O)Nc1nccs1,-77% (active)
10,O=C1c2cccc3cccc(c23)C(=O)N1CCCCCc1n[nH]c(=S)o1,-82.2% (active)
11,CCOC(=O)N1CCN(C(=O)C[C@@H]2C[C@@]3(C(=O)OC)CCCCC=C3N(CCC3=CCCCC3)C2=O)CC1,-2.03% (inactive)
12,COC(=O)c1ccc(NC(=O)CSc2nc(N)c(NC(=O)c3ccc(Br)o3)c(=O)[nH]2)cc1,-65.1% (active)
13,COc1ccc(NC(=O)CCC(=O)Nc2cc(OC)c(NC(=O)c3ccco3)cc2OC)c(OC)c1,-87.4% (active)
14,Cc1cc(F)ccc1S(=O)(=O)N1CCCOC1CNC(=O)C(=O)NCCC1=CCCCC1 (configuration not stated),22.2% (inactive)
15,COc1ccccc1N1CCN(/N=C/c2ccc(O)cc2O)CC1,-7.8% (inactive)
16,C/C(=N\NC(=O)c1ccccc1F)c1ccccn1,-97.9% (active)
17,CCOC(=O)[C@]12CCCC=C1N(CCC1=CCCCC1)C(=O)[C@H](CC(=O)N1CCN(C(=O)c3ccco3)CC1)C2,-6.31% (inactive)
18,O=C(NCCN1C(=O)C2C3C=CC(C3)C2C1=O)Nc1ccccn1 (configuration not stated),-15.4% (inactive)
19,CC1(C(=O)NS(=O)(=O)c2ccc(Cl)cc2)CCN1C(=O)CC1CCCC1 (configuration not stated),2.24% (inactive)
